Source: PubChem BioAssay (several laboratories)
SKKanGAS inh – blocks kanamycin growth of S. pyogenes SKKanGAS strain; BacTiter-Glo, 6 h; inhibition, % at 7.5 µM; actives 1.3% (n = 300,000); AID 1662;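 active = mean replicate score, as percent of positive control median, at least 50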;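 note: strain carries kanamycin resistance gene driven by streptokinase promoter and grows in 40 µg/ml kanamycin; loss of luminescence reflects streptokinase promoter inhibition or plain growth inhibition; 0% = median of DMSO wells and 100% = positive control at its reference dose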
IDE inh – inhibitors of human insulin-degrading enzyme in cells | P14735 | HEK cells, FAbetaB cleavage, fluorescence polarization | actives 0.41% (n = 320,000) | inhibition, % at 5.59 µM;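 active = percent inhibition above the average of all tested compounds plus 3 SD, set per screening campaign, cut at about 16% in these data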;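 note: IDE supplied by intact live HEK cells; FP after avidin binding of uncleaved biotin substrate so inhibition keeps polarization high; 0% = DMSO wells and 100% = 60 µM reference IDE inhibitor Ii1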
Granule exo inh – lytic granule exocytosis inhibition; TALL-104 LAMP-1 surface exposure, flow cytometry; cells stimulated with thapsigargin and PMA; inhibition, % at 10 µM; actives 0.66% (n = 360,000);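 active = inhibition above about 55%, limit read from the data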
PP1 counter – blocks human PP1-alpha phosphatase, a PP5 counter-screen. P62136. actives 0.9% (n = 320,000). purified PP1alpha, OMFP fluorescence. inhibition, % at 6.7 µM;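 active = inhibition above the mean inhibition of all tested compounds plus 3 SD, computed separately for each screening campaign, cut at about 15% in these data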
Target sequence (P62136 whole entry, looked up): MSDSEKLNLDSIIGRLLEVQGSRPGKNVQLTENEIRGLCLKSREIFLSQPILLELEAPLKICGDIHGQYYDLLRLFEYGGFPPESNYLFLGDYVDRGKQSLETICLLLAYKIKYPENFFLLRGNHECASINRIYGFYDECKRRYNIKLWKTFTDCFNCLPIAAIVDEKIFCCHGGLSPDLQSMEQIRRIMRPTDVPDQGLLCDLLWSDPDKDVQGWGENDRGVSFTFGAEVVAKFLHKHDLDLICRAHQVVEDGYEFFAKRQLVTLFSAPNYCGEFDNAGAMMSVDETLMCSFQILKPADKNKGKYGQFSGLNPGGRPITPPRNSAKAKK
PP5 inh – PP5 (human) phosphatase inhibition; P53041; purified PP5c, OMFP substrate fluorescence; inhibition, % at 6.7 µM; actives 0.18% (n = 320,000);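 active = inhibition above the campaign's mean inhibition across all tested compounds plus 3 SD, cut at about 9.5% in these data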;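 note: 0% = DMSO only and 100% = 100 µM cantharidin control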
IDE act – IDE (human) activation, cell-based; HEK cells, FAbeta-B cleavage, fluorescence polarization; 0% vehicle, 100% cell-free pure enzyme wells; AID 493087; activation, % at 5.96 µM; actives 0.073% (n = 340,000);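 active = activation above the mean of all tested compounds plus 3 SD, set per screening campaign, cut at about 17% in these data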
PP1 confirm – confirmation of human PP1 phosphatase inhibitors; purified PP1alpha, OMFP substrate fluorescence; shares compounds with PP1 counter; actives 52% (n = 1,900); inhibition, % at 6.7 µM; AID 2358;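 active = mean PP1 inhibition above a set limit taken from the earlier primary screen, cut at about 15% in these data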
PP5 counter – inhibits human PP5 phosphatase in PP1 counter-screen | shares compounds with PP1 counter | purified PP5c, OMFP fluorescence | inhibition, % at 6.7 µM | actives 4% (n = 1,900) | AID 2360;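 active = mean PP5 inhibition over triplicate wells above about 9.5% taken from the earlier PP1 screen, limit read from the data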
* = called active by the depositor; · = not tested or not shown. In the library only some 2.8% were active in any assay of this set; here they are far more common.

SMILES	SKKanGAS inh	IDE inh	Granule exo inh	PP1 counter	PP5 inh	IDE act	PP1 confirm	PP5 counter
N#Cc1ccc(C23CC4(C2)[C@H](CN(Cc2cccnc2)[C@@H]4c2ccccc2)C3c2ccccc2)cc1 (stereo not given in full)	17.4	4.5	12.1	20.4*	2.1	6.8	17.3*	-1.6
CCN(CC)c1ccc(C(=O)O)cc1	9.3	5.8	-13.6	1.8	3.7	-1.8	·	·
COc1ccc(-c2cc(C(F)(F)F)c(C#N)c(SCC(=O)Nc3ccc(C)cc3)n2)cc1	3.8	3.4	1.6	-1.7	1.7	0.1	·	·
c1ccc(Cn2nnc(CNc3ccccc3)c2-c2c(CNc3ccccc3)nnn2Cc2ccccc2)cc1	-17.1	5.9	-2.6	22.8*	3.9	0.9	3.9	1.4
COc1cccc(/C=N/Nc2cc(-n3nc(C)cc3-c3ccccc3)ncn2)c1O	117.2*	1.1	1.4	20.7*	2.9	-1.6	31.5*	-1.3
CCN(CC(=O)Nc1ccccc1OC)C(=O)CCc1ccccc1	-0.7	-4.5	20.6	-3.2	-1.2	4.7	·	·
Cc1ccc2nc(NC(=O)C3CCN(S(=O)(=O)c4cc([N+](=O)[O-])ccc4Cl)CC3)sc2c1	25.1	8.0	-0.3	20.4*	1.4	1.5	25.9*	3.4
Cc1ccc(CNC(=O)c2ccc(N3CCC4(CC3)CC(c3cccc(Br)c3)=NO4)c(NC(=O)c3c(Cl)cccc3Cl)c2)cc1	·	0.1	-5.7	21.3*	-0.5	0.7	13.6	-1.7
O=C(Nc1ccc(F)cc1)C(c1ccnc2ccccc12)N1CCN(CC(=O)N2CCCC2)CC1 (stereo not given)	·	·	-1.4	·	·	·	·	·
COc1ccc(C(=O)Nc2ccccc2C(=O)NCc2ccco2)cc1OC	9.7	-1.1	-1.3	-1.1	-2.9	5.1	·	·
Cc1ccc(S(=O)(=O)N2[C@@H](c3cccc(Cl)c3)C(C(=O)O)=CC[C@H]2c2cccc(Cl)c2)cc1	·	-0.3	7.7	4.7	3.5	-1.4	·	·
Cc1ccccc1NC(=S)NCC1CCN(C(C)c2ccccc2)C1 (stereo not given)	-8.1	-3.6	-2.7	25.0*	-1.4	5.9	-17.1	-5.0
O=C(C1CCN(Cc2cn[nH]c2-c2ccc(F)cc2F)CC1)N1CCOCC1	0.3	-5.0	-0.4	42.7*	0.3	-8.0	-2.6	-1.2
Cc1onc(-c2ccccc2)c1C(=O)OCC(=O)Nc1ccc2c(c1)OCO2	-17.3	0.0	-1.2	-6.2	-0.5	2.8	·	·
CCn1cc(C(=O)OCC(=O)c2ccccc2)c(=O)c2ccc(C)nc21	24.0	·	-0.2	·	·	2.4	·	·
Cc1cc(C(=O)C(C)OC(=O)c2ccc(NC(=O)CC#N)cc2)c(C)n1-c1ccccc1 (stereo not given)	16.8	4.0	35.6	18.9*	2.8	-1.7	5.9	-0.2
COc1ccc(/C=N/Nc2cc(C)nc(-n3nc(C)cc3C)n2)c(OC)c1	102.5*	0.8	11.7	36.9*	2.2	-1.4	47.7*	1.3
Cc1c(NC(=O)C(C)OC(=O)COc2ccc(C#N)cc2)c(=O)n(-c2ccccc2)n1C (stereo not given)	-9.5	-0.8	4.9	-5.5	-2.9	3.6	·	·
O=C(O)c1ccc(Cl)c(NC(=S)NC(=O)c2ccccc2[N+](=O)[O-])c1	2.5	1.2	0.9	18.0*	-3.2	4.9	-2.8	-3.1
CCCc1nc2ccccc2c(=O)n1/N=C/c1ccccc1O	9.0	3.8	-0.1	-2.8	2.8	1.6	·	·
CCOC(=O)C1=C(O)C(=O)NC(c2ccccc2)=C(OC2CCCCC2)C1	5.7	5.1	-5.4	23.6*	1.1	-1.7	31.0*	-1.4
N#CCSc1nc2ccc(N3CCCCC3)cc2c(=O)n1Cc1ccccc1	26.3	3.9	2.2	23.1*	3.7	0.9	20.9*	-0.7
O=C1OC(c2ccccc2)c2ccc3ccccc3c21 (stereo not given)	-2.0	1.8	-1.4	18.8*	3.7	3.8	-1.6	-1.7
O=C(Nc1nc(-c2ccccn2)cs1)c1ccc(S(=O)(=O)N2CCCCC2)cc1	84.2*	-5.6	·	29.4*	4.3	·	26.8*	-1.3
CCOC(=O)c1[nH]nc(-c2cc(CC)c(O)cc2O)c1-c1cscn1	4.0	-3.0	-1.7	0.9	0.2	4.4	·	·
